From PubChem
Compounds with a hit are over-represented: about 0.51% of the library has one in this group of screens.
Tat export inh – blocks Tat-dependent protein export in E. coli | AID 488895 | inhibition, % at 10 µM | 340,000 tested, 0.036% active | E. coli MC4100 TorA-mCherry Tat export, fluorescence;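 active = mean replicate inhibition at least 50% and at least half of replicates individually reaching 50%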;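 note: exported cargo escapes ClpAP degradation while cytoplasmic cargo is degraded and loses fluorescence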
E coli growth-1 – reduces bacterial viability in AddAB counter-screen. E. coli V3065 growth, OD600 absorbance, 18 h. inhibition, % at 11.9 µM. 330,000 tested, 0.27% active. AID 449728;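 active = inhibition above the campaign's mean inhibition across all tested compounds plus 3 SD, cut at about 9.9% in these data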;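 note: uninfected addAB+ strain grown without phage in ampicillin broth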
E coli growth-2 – inhibitors of Escherichia coli growth | OD600, 23 h; hits give low values | 330,000 tested, 0.21% active | OD600 absorbance (test concentration not listed);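 active = OD600 absorbance below the run mean of sample wells minus 3.6 SD, in any replicate, cut at about 0.56 in these data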
phage Ecoli inh – E. coli growth loss with phage present; growth absorbance; inhibition, % at 11.9 µM; 360,000 tested, 0.26% active; AID 651602; in the data active = inhibition above about 11%
AddAB inh – less growth of phage-infected E. coli with AddAB. E. coli expressing H. pylori AddAB, absorbance growth. inhibition, % at 11.9 µM. 330,000 tested, 0.29% active; in the data active = inhibition above about 12%
AddAB confirm – confirmation screen: growth loss of phage-infected E. coli expressing H. pylori AddAB | shares compounds with AddAB inh | E. coli V3065 expressing H. pylori AddAB, T4 phage, OD; T4 phage with gene 2 nonsense mutations | inhibition, % at 11.9 µM | 880 tested, 64% active;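 active = mean inhibition above a set limit taken from the earlier primary screen, cut at about 13% in these data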;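 note: higher means less bacterial growth since AddAB block lets phage replicate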
RecBCD counter – AddAB counter-screen: growth loss of RecBCD+ E. coli infected with mutant T4 phage; inhibition, % at 11.9 µM; shares compounds with AddAB inh; AID 488955; 880 tested, 73% active; E. coli V66 + mutant T4 phage, OD growth;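 active = mean inhibition above the mean of solvent-only control wells plus 3 SD, cut at about 4% in these data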;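 note: optical density read after an 18 h incubation at 37 °C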
bact viab count – counter-screen for AddAB inhibitors: inhibitors of bacterial viability; shares compounds with AddAB inh; absorbance (AddAB counterscreen); inhibition, % at 11.9 µM; 880 tested, 35% active; AID 488956; in the data active = inhibition above about 25%
A number is an active result; - = inactive; . = not tested or not shown.

SMILES | Tat export inh | E coli growth-1 | E coli growth-2 | phage Ecoli inh | AddAB inh | AddAB confirm | RecBCD counter | bact viab count
Cc1ccc(OCC(=O)Nc2cc(C)on2)c([N+](=O)[O-])n1 | - | 15 | - | - | 19 | 42 | 6.7 | 26
Cc1cc(C)c2c(NC(N)=S)n[nH]c2n1 | - | - | - | - | - | . | . | .
O=C(Cn1cnc2ccccc21)NN=Cc1cccs1 | . | . | - | . | . | . | . | .
COc1ccc(N2C(=O)C3CCCN3C2c2cccc(OC)c2OC)cc1 (stereo not given) | - | - | - | - | 14 | - | - | -
CCOC(=O)c1ccc(NC(=O)CSc2ccc(-c3cccnc3)nn2)cc1 | - | - | . | - | 16 | - | 4.1 | -
COc1ccc2c(c1)-c1nc(N=Cc3c(O)ccc4ccccc34)sc1CC2 | . | . | - | . | . | . | . | .
COc1ccc(OCCCC(=O)ON=C(N)c2ccccc2C)cc1 | - | - | - | - | - | . | . | .
Cn1nc([N+](=O)[O-])c(C(C#N)c2ccccn2)c(Cl)c1=O (stereo not given) | - | - | - | - | 13 | 41 | 6.1 | -
Cc1cc(=O)[nH]c(NN=Cc2ccccc2C(F)(F)F)n1 | . | . | - | . | . | . | . | .
C=CCSc1nc2sc(C)c(C)c2c(=O)[nH]1 | - | - | - | - | 17 | - | - | -
CC1(CC(=O)NN=Cc2ccc(-c3ccc(Cl)cc3)o2)OCCO1 | . | . | - | . | . | . | . | .
CCOC(=O)C1C2COc3cc(OC)ccc3C2N2C(=O)c3ccc(C)cc3NC(=O)[C@@]12C (stereo not given in full) | . | . | - | . | . | . | . | .
CC(C=Cc1ccccc1)=NNC(=O)CNC(=O)c1ccccc1F | . | . | - | . | . | . | . | .
CCN(CC)c1ccc(C=NNC(N)=O)cc1 | . | . | - | . | . | . | . | .
CCN1C(=O)C2C(c3ccc(-c4ccc5c(c4)OCO5)cc3)N3CCCC[C@@]3(C(=O)OC)C2C1=O (stereo not given in full) | . | . | - | . | . | . | . | .
CCCCCCn1cc(C(=O)O)c(=O)c2cc(F)c(N3CCN(C(=O)OCC)CC3)cc21 | - | - | - | - | - | . | . | .
CCOCCCn1c(SC(C(=O)Nc2cc(C)ccc2C)c2ccccc2)nnc1-c1ccc(Cl)cc1 (stereo not given) | - | 67.9 | - | - | 32.7 | - | - | -
CCOC(=O)c1cn(C2CC2)c2c(F)c(NCCCN(C)C)c(F)cc2c1=O | - | - | - | - | 13 | 13 | - | -
CCN1CSC(=S)N(Cc2ccccc2)C1 | - | - | - | - | - | . | . | .
O=C(Nc1ccc([N+](=O)[O-])cc1)Nc1ccc(OC(F)F)c(Cl)c1 | - | 14.7 | 0.288 | 12.9 | 14.9 | 15.2 | 17.0 | -
CCn1cc(C(=O)O)c(=O)c2cnc(N3CCN(C(=S)Nc4ccc(F)cc4)CC3)nc21 | . | 25 | - | - | 18 | 25 | - | -
NC(=O)c1ccsc1NC(=O)COC(=O)c1ccc([N+](=O)[O-])o1 | - | 13 | - | - | 97 | 97 | 8.3 | -
CCn1cc(C(=O)NCc2ccco2)c(=O)c2cc(F)c(N3CCN(C(=O)c4ccco4)CC3)cc21 | - | 50 | 0.45 | - | 49 | 102 | 4.0 | 76
CC1CCN(C(=O)CCC(=O)N2CC(C)Oc3ccccc32)CC1 (stereo not given) | - | 31.9 | - | - | 98.9 | - | - | -
O=C1C(Nc2ccccc2)=C/C(=N/S(=O)(=O)c2cccs2)c2ccccc21 | - | - | . | . | 16.6 | - | 4.7 | -
SMILES | Tat export inh | E coli growth-1 | E coli growth-2 | phage Ecoli inh | AddAB inh | AddAB confirm | RecBCD counter | bact viab count
CN(C)N=Nc1nc[nH]c1C(N)=O | - | 12 | - | - | 18 | 74 | 4.0 | 40
CC(=NNC(=O)CCC1C(=O)NN=C1C)c1ccccc1 (stereo not given) | . | . | - | . | . | . | . | .
Nc1ncnc2c1ncn2C1CCCO1 (stereo not given) | - | - | - | - | - | . | . | .
Nc1nc(Cl)nc2c1ncn2C1OC(CO)C(O)C1O (stereo not given) | . | . | - | - | . | . | . | .
C=CCNC(=S)N1CCN(c2ncc3c(=O)c(C(=O)O)cn(CC)c3n2)CC1 | - | 11 | 0.46 | - | 20 | 89 | - | 26
O=C(Nc1ccc2[nH]c(=O)[nH]c2c1)c1ccc([N+](=O)[O-])o1 | - | 19 | - | - | 18 | 57 | 9.0 | -
COc1ccc(S(=O)(=O)N2CCOC2CNC(=O)C(=O)NCCc2ccccc2)cc1C (stereo not given) | - | 15.3 | - | - | 42.8 | - | - | -
O=C(NN=Cc1c(O)ccc2ccccc12)c1ccc(Cn2cccn2)o1 | . | . | - | . | . | . | . | .
CCC(=O)NC(c1ccc(C)cc1)c1cc(Cl)c2cccnc2c1O (stereo not given) | - | 25 | . | . | 21 | 16 | 17 | -
Cc1c(OC(C)C(=O)NCC(O)c2ccccc2)ccc2c3c(c(=O)oc12)CCC3 (stereo not given) | - | 28.2 | - | - | 33.9 | - | - | -
O=C(Nc1nnc(C(F)(F)F)s1)c1ccc(Br)s1 | - | - | - | - | 14 | - | 6.7 | -
CCC(=O)NC(c1ccccc1OC)c1ccc2cccnc2c1O (stereo not given) | - | 24.4 | - | . | 28.5 | 17.8 | 22.7 | -
COc1ccc(C(=O)N/N=C(\C)c2ccccn2)cc1OC | - | - | . | - | - | . | . | .
Cc1ccc(NC(=O)c2ccc([N+](=O)[O-])o2)cc1C | - | 31 | 0.47 | - | 27 | 98 | 11 | 31
CCCCCCCCn1c2c(c(=N)c3ccccc31)CCC2 | - | . | - | - | . | . | . | .
Oc1c(Cl)c(Cl)c2ncccc2c1Cl | - | . | - | - | . | . | . | .
S=c1nc[nH]c2c1ncn2C1CCCO1 (stereo not given) | - | 22 | . | - | 26 | - | - | -
O=C(N/N=C/c1ccc([N+](=O)[O-])o1)C1CCCC1 | - | - | . | - | 12 | 74 | 5.0 | -
Cc1ccc2ccc(C(Nc3ccccc3)c3ccc(C(C)C)cc3)c(O)c2n1 (stereo not given) | . | . | . | - | . | . | . | .
COc1c(OC)c(O)c2c(=O)c(O)c(-c3ccccc3)oc2c1OC | - | - | - | - | - | . | . | .
COc1cc(CNC(=O)c2ccc3oc(C(C)C)nc3c2)cc(OC)c1 | - | - | - | - | 14 | - | 6.4 | -
CCn1cc(C(=O)NCc2ccccn2)c(=O)c2cc(F)c(N3CCN(C)CC3)cc21 | - | 93 | . | - | 98 | 99 | 16 | 98
Cc1[nH]c2ccccc2c1C=NNC(=O)CNC(=O)c1ccccc1 | . | . | - | . | . | . | . | .
Cc1ccc(-c2noc(N=O)c2NO)cc1 | - | 19 | - | - | 24 | 33 | 7.9 | 31
CCN(CC)c1ccc(C=NNC(=O)CNC(=O)c2ccc3c(c2)OCCO3)cc1 | . | . | - | . | . | . | . | .
